D2 PAM-1: HTS Assay for Positive Allosteric Modulators of the Human D2 Dopamine Receptor: Primary Screen for Potentiators | D(2) dopamine receptor (Homo sapiens), P14416 | potentiation, % at 10 µM | HEK293 T-REx D2, calcium flux, EC20 dopamine potentiation | 0.34% of 340,000 active;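 active = potentiation over 3 SD above the plate norm, cut at about 30% in these data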; also: 0% is about no effect
Target sequence (P14416 whole entry, looked up): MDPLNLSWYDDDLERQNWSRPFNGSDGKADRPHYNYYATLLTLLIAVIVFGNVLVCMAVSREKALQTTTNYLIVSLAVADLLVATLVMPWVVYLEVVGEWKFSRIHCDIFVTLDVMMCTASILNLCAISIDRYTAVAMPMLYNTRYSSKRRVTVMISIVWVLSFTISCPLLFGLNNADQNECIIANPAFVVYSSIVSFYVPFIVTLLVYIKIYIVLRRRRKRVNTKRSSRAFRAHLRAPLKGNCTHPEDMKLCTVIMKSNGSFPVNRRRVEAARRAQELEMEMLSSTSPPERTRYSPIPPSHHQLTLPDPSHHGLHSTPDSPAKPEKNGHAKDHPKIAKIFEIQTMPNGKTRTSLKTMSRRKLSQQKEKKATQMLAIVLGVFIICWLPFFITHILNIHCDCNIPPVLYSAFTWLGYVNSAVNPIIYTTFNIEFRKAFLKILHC
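Tetracycline-induced Hek293 Trex D2 cells, force-coupled to calcium, loaded with no-wash calcium dye. Compound added with 180 s kinetic read for agonism, then EC20 dopamine and a further 180 s read for potentiation.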
D2 PAM-2: Beta-Arrestin HTS for Positive Allosteric Modulators of the Human D2 Dopamine Receptor: Potentiators. D(2) dopamine receptor (Homo sapiens), P14416. DiscoveRx D2 beta-arrestin cells, luminescence, 90 min; 100% = 57 uM dopamine signal. potentiation, % (no concentration beside the values). 0.23% of 360,000 active. AID 624464, 2012; in the data active = potentiation above about 50%; inconclusive = mostly about 30% to 49%
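PathHunter beta-arrestin assay in DiscoveRx D2 cells. Compounds were added with an EC20 of dopamine (50 nM final) for 90 min at 37 deg C. Luminescence was read 1 h after detection reagent, with 57 uM dopamine as the EC100 control.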
D2 antag: HTS Assay for Allosteric Antagonists of the Human D2 Dopamine Receptor: Primary Screen for Antagonists | D(2) dopamine receptor (Homo sapiens), P14416 | HEK293 TREx D2 cells, calcium flux, dopamine EC80 | inhibition, % at 10 µM | 2% of 340,000 active; in the data active = inhibition above about 30%; inactive = below that, where a call was filed; also: 0% is about no effect
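Calcium flux kinetic readout in an inducible HEK293 TREx D2 line plated overnight at 30 C. After 180 s compound exposure, an EC80 dopamine challenge follows with another 180 s kinetic read to detect antagonism.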
D2 ag-1: HTS Assay for Allosteric Agonists of the Human D2 Dopamine Receptor: Primary Screen for Agonists | D(2) dopamine receptor (Homo sapiens), P14416 | activation, % at 2 µM | 0.53% of 340,000 active | HEK293 T-REx D2 cells, calcium flux agonist mode;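 active = activation over 3 SD above normal in the single-dose calcium agonist read, cut at about 30% in these data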; also: 0% is about no effect
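Calcium-flux readout, 1 cycle/sec over 180 s following compound pin transfer, in inducible HEK293 Trex D2 cells (force-coupled); dopamine controls included. Positive calcium responses during this window marked compounds as potential agonists.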
D2 ag-2: Beta-Arrestin HTS for Positive Allosteric Modulators of the Human D2 Dopamine Receptor: Agonists. D(2) dopamine receptor (Homo sapiens), P14416. DiscoveRx PathHunter D2 beta-arrestin, luminescence, 90 min; 100% = 57 uM dopamine signal. activation, % (concentration not given with the values). 0.084% of 360,000 active. AID 624465, 2012; in the data active = activation above about 40%; inconclusive = between about 15% and that limit
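Agonist mode: compounds alone added to overnight-plated D2 PathHunter cells for 90 min at 37 C, with 57 uM final dopamine (EC100) defining full response. Beta-arrestin recruitment detected by chemiluminescent reagent, read after 1 h at ambient temperature.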
Starred values were filed as active, the others as inactive; ? = inconclusive; · = not tested or not shown. Shown are actives, neighbours in structure and some others; about 2.4% of the full set was active somewhere.

SMILES	D2 PAM-1	D2 PAM-2	D2 antag	D2 ag-1	D2 ag-2
CC(=O)N(CCC1(C(C)C)CCOC(C)(C)C1)Cc1ccco1 (stereo unspecified)	9.3	7.4	38.4*	0.5	0.1
O=C(NCC(c1ccccc1)c1ccccc1)c1nn(-c2ccccc2F)nc1CO	-4.3	·	·	·	·
Cc1cccc(NC(=S)NC(C)CCc2ccccc2)c1 (stereo unspecified)	-21.3	-4.2	-14.2	0.4	-2.6
O=C(Cn1cccc1C(=O)c1ccccc1)NCCN1CCOCC1	-15.1	-4.2	54.9*	0.8	-2.0
Cn1c(=O)c2c(nc(NCC3CCCO3)n2Cc2ccccc2)n(C)c1=O (stereo unspecified)	40.3*	-12.2	12.5	0.1	0.3
Cc1cc(C)cc(N(C(=O)c2sc(C)nc2C)C(C(=O)NCc2ccco2)c2ccccc2)c1 (stereo unspecified)	0.0	-13.3	-6.6	-0.3	0.5
Cc1ccc(C)c(Nc2nc3c(S(=O)(=O)c4ccc(C(C)C)cc4)nnn3c3ccsc23)c1	3.6	·	·	0.6	·
CCO[C@H]1OC(C(=O)N2CCCCCCC2)=C[C@@H](c2csc3ccccc23)[C@@H]1CCCO	-2.7	-13.2	5.5	-0.2	-1.8
CCN(CC)C(=O)C1=C(C)N(CCC2=CCCCC2)C(=O)C(CC(=O)NCCCN(C)C)C1 (stereo unspecified)	·	2.6	·	·	-6.4
Cc1ccc(OCC(=O)Nc2ccccc2OCc2cc(=O)n3ccccc3n2)cc1C	-2.9	·	·	0.6	·
Cc1ccc(NC(=O)CSCc2c(C)noc2C)cc1C	-7.9	7.6	0.9	-0.5	-4.8
O=C(CN1C(=O)CCSc2ccc(S(=O)(=O)N3CCCC3)cc21)Nc1cccc(Cl)c1	13.5	·	·	-0.2	·
CC(=O)Oc1ccc2c(c1)Oc1cc(OC(C)=O)ccc1C21OC(=O)c2ccccc21	-24.4	?	83.5*	165.4*	7.0
CC(C)(C)C(=O)NC(=S)NNC(=O)c1ccncc1	-6.9	-1.8	11.6	-0.7	-1.1
O=C(CN1CCc2ccccc21)NC(=O)NC1CCCCC1	-16.0	-12.8	32.6*	-0.5	-3.3
COc1ccc(N=Cc2c(O)n(-c3cccc(C)n3)c(=O)c3ccccc23)cc1	-2.6	-2.4	32.0*	-0.6	-1.7
COc1ccc(CN2CCNC(=O)C2CC(=O)N2CCCN(C(C)=O)CC2)cc1OC (stereo unspecified)	-0.1	-12.2	-1.2	-0.4	-10.5
O=C(CSC1=Nc2ccccc2N=C(c2ccc(F)cc2)C1)NCc1ccccc1	-4.1	·	·	2.1	·
CCCCCCCC(=O)N/N=C(\C)c1ccc(O)cc1O	-21.4	-26.0	71.8*	-1.6	0.6
N#Cc1ccccc1OCCCN1CCC(Cc2ccccc2)CC1	-27.1	-6.7	84.5*	0.1	0.4
O=C(Nc1ccc(Br)cc1)C1OCCc2ccccc21 (stereo unspecified)	-4.8	-0.7	-2.5	-2.0	1.6
O=C(Cn1cc(S(=O)(=O)Cc2ccccc2Cl)c2ccccc21)NCc1ccccc1Cl	-5.8	·	·	2.0	·
CC1=CC2=NC(=O)/C(=C/c3coc4ccc(Cl)cc4c3=O)C(=N)N2O1	-3.9	0.0	2.5	64.1*	1.1
CS(=O)(=O)c1nc(S(=O)(=O)c2ccc(Cl)cc2)c(NCc2ccccn2)s1	30.0*	-0.4	1.1	-0.7	-6.3
Cc1c(C(=O)Nc2ccc(F)cc2)oc2ccc(S(=O)(=O)N3CCCCCC3)cc12	2.3	·	·	-0.5	·
CCC(=O)N1CCc2cc(S(=O)(=O)NCCC(=O)N3CCN(c4ccccc4)CC3)ccc21	-4.3	-3.8	34.3*	5.4	7.8
COc1ccc(OC)c(N(C(=O)c2snc(C(N)=O)c2N)C(C(=O)NCc2ccccc2)c2ccc(O)cc2)c1 (stereo unspecified)	-2.7	1.2	43.4*	1.4	-0.4
COc1cc(O)c(C(CCN2CCOCC2)c2ccc(N(C)C)cc2)c(OC)c1 (stereo unspecified)	-0.2	-9.7	-39.9	-0.3	-1.1
COc1ccc(OC)c(CN2CCN(CCc3ccccc3)C(CCO)C2)c1 (stereo unspecified)	-17.0	-9.0	44.9*	1.2	-6.3

Compound activity from PubChem BioAssay.
